# According to PMC7862700, “An all-to-all approach to the identification of sequence-specific readers for epigenetic DNA modifications on cytosine”:
# Tests used:
# Test in all cases: DAPPL (digital affinity profiling via proximity ligation, sequencing); 10 mM Tris-HCl pH 7.5, 50 mM NaCl, 1 mM DTT, 4% glycerol, room temperature, 30 min; GST-TFs on glutathione beads, 16-mer random dsDNA library, 0.1% formaldehyde crosslink after washing; high values mean tight binding
# [1] = biological target: T1, FEV (Homo sapiens, UniProt Q99581 1-238); details: protein: recombinant; tags: N-terminal GST; dsDNA, one strand shown
# T1 sequence: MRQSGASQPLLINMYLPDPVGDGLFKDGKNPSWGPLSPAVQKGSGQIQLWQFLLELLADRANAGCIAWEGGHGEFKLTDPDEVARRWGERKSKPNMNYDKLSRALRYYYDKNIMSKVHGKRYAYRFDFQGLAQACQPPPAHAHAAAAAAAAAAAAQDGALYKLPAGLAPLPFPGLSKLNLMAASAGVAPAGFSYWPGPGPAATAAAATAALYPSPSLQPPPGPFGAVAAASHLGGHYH
# Procedure, shortened: (§1)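 Binding signal is each hexamer's read frequency for a factor divided by its frequency in the tag-only sample. The factors were GST-fused human transcription factors from yeast, captured on glutathione beads, DNA-barcoded and pooled with that sample. Pools were incubated with 200 nmole of a random double-stranded 16-mer DNA library in Tris/NaCl/DTT/glycerol buffer at room temperature for 30 min, then washed, crosslinked with 0.1% formaldehyde, proximity-ligated with BsaI/T4 ligase (1 h, 37 °C), PCR-amplified and sequenced on an Illumina NextSeq500.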
# [2] = biological target: ETV5 (Homo sapiens, UniProt P41161 1-510); details: protein: recombinant; tags: N-terminal GST; dsDNA, one strand shown
# Procedure, shortened: as §1
# [3] = biological target: HSF1 (Homo sapiens, UniProt Q00613 1-529); details: protein: recombinant; tags: N-terminal GST; chain copies: 3; dsDNA, one strand shown
# Procedure, shortened: as §1
# [4] = biological target: ELF4 (Homo sapiens, UniProt Q99607 1-663); details: protein: recombinant; tags: N-terminal GST; dsDNA, one strand shown
# Procedure, shortened: as §1
# [5] = biological target: T2, ELK4 (Homo sapiens, UniProt P28324-2 1-405); details: protein: recombinant; tags: N-terminal GST; dsDNA, one strand shown
# T2 sequence: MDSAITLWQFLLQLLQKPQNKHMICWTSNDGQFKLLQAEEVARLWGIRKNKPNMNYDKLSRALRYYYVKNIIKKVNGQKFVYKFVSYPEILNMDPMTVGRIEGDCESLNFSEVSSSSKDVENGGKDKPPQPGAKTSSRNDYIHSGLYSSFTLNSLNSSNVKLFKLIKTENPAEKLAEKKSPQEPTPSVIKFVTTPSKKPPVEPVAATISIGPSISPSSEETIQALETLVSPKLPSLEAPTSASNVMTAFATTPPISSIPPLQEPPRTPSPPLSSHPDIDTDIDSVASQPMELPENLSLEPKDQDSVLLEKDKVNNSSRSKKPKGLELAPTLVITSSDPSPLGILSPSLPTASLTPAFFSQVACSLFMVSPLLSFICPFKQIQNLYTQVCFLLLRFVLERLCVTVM
# Procedure, shortened: as §1
# [6] = biological target: T3, ETV2 (Homo sapiens, UniProt O00321 1-342); details: protein: recombinant; tags: N-terminal GST; dsDNA, one strand shown
# T3 sequence: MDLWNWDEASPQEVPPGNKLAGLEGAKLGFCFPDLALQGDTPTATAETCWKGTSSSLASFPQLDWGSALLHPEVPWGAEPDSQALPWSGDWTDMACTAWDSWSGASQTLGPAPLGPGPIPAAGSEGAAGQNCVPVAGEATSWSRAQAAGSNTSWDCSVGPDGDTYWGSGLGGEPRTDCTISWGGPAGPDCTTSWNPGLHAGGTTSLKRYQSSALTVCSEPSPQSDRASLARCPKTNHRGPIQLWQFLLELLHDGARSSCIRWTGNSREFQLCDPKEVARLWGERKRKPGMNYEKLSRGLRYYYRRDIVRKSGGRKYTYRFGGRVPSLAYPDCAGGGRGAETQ
# Procedure, shortened: as §1
# [7] = biological target: T4, ELF3 (Homo sapiens, UniProt P78545 1-371); details: protein: recombinant; tags: N-terminal GST; dsDNA, one strand shown
# T4 sequence: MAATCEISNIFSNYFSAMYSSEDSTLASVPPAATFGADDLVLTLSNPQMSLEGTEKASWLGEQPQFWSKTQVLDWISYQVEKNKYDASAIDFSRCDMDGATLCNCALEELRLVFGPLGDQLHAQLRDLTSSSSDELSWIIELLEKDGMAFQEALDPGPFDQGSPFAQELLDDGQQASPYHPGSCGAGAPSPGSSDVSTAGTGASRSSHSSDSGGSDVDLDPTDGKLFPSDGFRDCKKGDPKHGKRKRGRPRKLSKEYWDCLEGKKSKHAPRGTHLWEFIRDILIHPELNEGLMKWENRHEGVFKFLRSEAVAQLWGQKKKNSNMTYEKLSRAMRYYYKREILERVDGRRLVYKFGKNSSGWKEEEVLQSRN
# Procedure, shortened: as §1
# [8] = biological target: ETV1 (Homo sapiens, UniProt P50549 1-477); details: protein: recombinant; tags: N-terminal GST; dsDNA, one strand shown
# Procedure, shortened: as §1
# [9] = biological target: T5, ERF (Homo sapiens, UniProt P50548 1-548); details: protein: recombinant; tags: N-terminal GST; dsDNA, one strand shown
# T5 sequence: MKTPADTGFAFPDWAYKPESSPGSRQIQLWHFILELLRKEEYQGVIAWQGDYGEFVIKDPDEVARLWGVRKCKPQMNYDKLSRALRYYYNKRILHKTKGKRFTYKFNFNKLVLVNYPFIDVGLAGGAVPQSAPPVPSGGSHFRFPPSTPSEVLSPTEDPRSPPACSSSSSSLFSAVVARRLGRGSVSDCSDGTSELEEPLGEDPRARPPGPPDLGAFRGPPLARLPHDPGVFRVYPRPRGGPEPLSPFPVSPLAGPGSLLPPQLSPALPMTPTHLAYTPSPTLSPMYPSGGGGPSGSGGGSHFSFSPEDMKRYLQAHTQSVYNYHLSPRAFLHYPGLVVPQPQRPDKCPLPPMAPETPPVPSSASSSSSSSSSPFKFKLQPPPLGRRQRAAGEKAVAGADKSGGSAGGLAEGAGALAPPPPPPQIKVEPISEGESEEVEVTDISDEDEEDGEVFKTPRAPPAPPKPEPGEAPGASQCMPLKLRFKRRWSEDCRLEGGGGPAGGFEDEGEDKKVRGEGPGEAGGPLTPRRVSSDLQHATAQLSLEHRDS
# Procedure, shortened: as §1
# [10] = biological target: T6, ETV3L (Homo sapiens, UniProt Q6ZN32 1-361); details: protein: recombinant; tags: N-terminal GST; dsDNA, one strand shown
# T6 sequence: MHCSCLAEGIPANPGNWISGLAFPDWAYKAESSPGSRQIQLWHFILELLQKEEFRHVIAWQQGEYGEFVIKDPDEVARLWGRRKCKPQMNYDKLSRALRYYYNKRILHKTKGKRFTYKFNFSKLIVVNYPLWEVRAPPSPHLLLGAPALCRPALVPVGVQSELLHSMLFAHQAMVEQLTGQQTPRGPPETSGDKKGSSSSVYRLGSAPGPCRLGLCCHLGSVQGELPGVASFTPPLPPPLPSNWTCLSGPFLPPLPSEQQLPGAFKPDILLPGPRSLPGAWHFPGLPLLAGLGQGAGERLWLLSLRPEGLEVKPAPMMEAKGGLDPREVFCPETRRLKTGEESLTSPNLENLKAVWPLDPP
# Procedure, shortened: as §1
# [11] = biological target: T7, ETS2 (Homo sapiens, UniProt P15036 1-469); details: protein: recombinant; tags: N-terminal GST; dsDNA, one strand shown
# T7 sequence: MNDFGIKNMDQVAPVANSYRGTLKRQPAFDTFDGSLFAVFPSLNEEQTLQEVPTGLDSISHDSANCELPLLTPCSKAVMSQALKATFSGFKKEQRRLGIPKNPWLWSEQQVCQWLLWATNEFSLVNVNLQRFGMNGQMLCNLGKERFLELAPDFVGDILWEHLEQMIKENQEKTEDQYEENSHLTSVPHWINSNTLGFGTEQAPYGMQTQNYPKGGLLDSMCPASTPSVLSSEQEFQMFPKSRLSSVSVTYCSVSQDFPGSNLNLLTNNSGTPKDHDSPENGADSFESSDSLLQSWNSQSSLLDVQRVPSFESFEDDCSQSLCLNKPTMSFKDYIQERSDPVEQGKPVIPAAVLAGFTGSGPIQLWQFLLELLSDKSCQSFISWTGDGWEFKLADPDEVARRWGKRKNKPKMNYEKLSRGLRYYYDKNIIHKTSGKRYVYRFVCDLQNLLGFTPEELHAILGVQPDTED
# Procedure, shortened: as §1
# [12] = biological target: T8, ETV7 (Homo sapiens, UniProt Q9Y603 1-341); details: protein: recombinant; tags: N-terminal GST; dsDNA, one strand shown
# T8 sequence: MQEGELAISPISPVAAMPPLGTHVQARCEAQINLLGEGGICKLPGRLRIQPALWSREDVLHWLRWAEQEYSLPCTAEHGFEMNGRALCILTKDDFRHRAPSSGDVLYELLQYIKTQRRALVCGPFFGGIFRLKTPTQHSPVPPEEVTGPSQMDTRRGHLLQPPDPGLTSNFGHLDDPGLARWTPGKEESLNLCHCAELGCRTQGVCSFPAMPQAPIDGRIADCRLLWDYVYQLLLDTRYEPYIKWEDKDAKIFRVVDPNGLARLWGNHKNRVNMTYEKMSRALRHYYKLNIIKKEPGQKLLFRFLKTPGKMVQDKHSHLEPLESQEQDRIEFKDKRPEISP
# Procedure, shortened: as §1
# [13] = biological target: T9, ELF5 (Homo sapiens, UniProt Q9UKW6-2 1-255); details: protein: recombinant; tags: N-terminal GST; dsDNA, one strand shown
# T9 sequence: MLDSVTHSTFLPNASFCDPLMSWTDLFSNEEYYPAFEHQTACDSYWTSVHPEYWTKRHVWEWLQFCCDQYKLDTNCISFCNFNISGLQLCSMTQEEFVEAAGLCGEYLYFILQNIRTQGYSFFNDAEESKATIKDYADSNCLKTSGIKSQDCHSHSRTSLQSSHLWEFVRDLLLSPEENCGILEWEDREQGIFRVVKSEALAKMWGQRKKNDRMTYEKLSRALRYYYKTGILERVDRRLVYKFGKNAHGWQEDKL
# Procedure, shortened: as §1
# [14] = biological target: T10, ETV3 (Homo sapiens, UniProt P41162-2 1-143); details: protein: recombinant; tags: N-terminal GST; dsDNA, one strand shown
# T10 sequence: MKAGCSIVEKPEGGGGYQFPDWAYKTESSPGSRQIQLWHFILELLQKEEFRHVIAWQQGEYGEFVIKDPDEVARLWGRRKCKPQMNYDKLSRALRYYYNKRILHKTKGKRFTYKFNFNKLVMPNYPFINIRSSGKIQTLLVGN
# Procedure, shortened: as §1
# [15] = biological target: ETV6 (Homo sapiens, UniProt P41212 1-452); details: protein: recombinant; tags: N-terminal GST; dsDNA, one strand shown
# Procedure, shortened: as §1
# Chain of ETV5 (P41161 whole entry): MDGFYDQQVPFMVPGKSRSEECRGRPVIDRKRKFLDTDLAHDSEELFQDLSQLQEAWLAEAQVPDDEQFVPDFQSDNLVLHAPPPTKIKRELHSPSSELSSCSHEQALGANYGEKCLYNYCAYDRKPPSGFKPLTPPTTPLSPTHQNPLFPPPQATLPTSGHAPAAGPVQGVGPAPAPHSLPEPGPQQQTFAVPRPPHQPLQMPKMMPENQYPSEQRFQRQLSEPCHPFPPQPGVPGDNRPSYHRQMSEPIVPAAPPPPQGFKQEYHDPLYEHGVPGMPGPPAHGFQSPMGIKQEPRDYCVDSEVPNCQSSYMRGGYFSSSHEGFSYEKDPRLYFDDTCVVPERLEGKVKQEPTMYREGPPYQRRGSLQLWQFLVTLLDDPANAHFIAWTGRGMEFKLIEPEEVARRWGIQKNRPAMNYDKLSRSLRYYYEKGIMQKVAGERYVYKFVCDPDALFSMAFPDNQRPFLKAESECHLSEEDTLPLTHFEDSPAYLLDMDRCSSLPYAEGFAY
# Chain of ETV1 (P50549 whole entry): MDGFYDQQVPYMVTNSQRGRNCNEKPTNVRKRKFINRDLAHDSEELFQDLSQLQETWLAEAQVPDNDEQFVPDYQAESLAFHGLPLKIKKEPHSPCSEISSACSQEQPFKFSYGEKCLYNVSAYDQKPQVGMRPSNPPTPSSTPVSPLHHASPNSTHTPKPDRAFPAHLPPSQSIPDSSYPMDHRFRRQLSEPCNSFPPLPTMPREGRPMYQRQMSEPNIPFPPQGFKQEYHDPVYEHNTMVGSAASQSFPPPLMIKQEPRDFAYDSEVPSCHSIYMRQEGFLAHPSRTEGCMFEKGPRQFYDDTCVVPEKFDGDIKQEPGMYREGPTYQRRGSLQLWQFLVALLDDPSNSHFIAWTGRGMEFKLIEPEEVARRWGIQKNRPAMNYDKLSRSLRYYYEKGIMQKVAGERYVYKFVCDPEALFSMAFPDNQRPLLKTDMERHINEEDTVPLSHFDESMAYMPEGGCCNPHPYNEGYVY
# Chain of HSF1 (Q00613 whole entry): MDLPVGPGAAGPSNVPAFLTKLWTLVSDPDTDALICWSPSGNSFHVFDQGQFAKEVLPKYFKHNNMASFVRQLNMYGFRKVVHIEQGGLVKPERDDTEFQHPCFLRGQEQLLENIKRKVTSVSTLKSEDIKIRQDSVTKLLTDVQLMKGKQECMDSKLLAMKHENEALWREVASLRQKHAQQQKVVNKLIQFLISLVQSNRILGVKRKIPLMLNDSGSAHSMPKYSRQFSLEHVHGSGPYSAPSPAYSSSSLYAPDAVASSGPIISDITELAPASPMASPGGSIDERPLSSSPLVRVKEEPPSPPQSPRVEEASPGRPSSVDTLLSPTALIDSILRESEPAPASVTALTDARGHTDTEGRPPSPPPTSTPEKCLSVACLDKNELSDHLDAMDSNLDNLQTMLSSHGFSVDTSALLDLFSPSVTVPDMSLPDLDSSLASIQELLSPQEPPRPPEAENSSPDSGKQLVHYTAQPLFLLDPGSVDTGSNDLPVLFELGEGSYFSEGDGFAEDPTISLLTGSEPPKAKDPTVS
# Chain of ELF4 (Q99607 whole entry): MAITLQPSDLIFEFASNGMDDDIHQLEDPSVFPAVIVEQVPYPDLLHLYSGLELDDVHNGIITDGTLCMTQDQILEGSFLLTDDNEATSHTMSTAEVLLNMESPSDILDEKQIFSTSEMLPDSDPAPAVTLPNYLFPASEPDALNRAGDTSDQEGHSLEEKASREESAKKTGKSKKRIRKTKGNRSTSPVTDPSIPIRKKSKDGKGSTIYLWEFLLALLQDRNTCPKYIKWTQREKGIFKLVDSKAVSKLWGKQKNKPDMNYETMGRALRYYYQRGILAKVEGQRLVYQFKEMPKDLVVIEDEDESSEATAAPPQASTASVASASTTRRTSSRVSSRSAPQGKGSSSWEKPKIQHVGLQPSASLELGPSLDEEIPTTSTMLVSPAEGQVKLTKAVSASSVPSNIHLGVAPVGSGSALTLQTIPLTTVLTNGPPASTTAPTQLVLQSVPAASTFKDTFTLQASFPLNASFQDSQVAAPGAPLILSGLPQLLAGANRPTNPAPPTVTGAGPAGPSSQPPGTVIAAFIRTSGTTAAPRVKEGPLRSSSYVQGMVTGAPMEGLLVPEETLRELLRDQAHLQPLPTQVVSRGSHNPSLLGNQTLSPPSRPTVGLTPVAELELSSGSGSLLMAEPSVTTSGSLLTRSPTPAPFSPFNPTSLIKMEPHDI
# Chain of ETV6 (P41212 whole entry): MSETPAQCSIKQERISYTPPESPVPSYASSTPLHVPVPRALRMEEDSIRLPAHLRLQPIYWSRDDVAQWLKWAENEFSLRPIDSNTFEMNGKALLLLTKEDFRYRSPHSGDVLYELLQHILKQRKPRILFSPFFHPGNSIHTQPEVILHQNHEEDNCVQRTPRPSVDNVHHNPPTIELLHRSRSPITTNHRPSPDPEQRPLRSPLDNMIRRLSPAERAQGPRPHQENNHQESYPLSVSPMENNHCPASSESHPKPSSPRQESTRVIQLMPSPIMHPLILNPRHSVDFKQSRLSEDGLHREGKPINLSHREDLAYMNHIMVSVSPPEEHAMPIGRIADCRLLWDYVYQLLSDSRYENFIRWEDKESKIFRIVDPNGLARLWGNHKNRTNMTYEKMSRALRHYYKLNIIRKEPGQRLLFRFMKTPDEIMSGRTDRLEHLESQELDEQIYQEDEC
sequence,measurement,setting,value
CTGGCC,binding signal,[1],"1.13 fold enrichment (6-mer frequency, TF over GST control)"
same,binding signal,[2],"1.19 fold enrichment (6-mer frequency, TF over GST control)"
same,binding signal,[3],"1.01 fold enrichment (6-mer frequency, TF over GST control)"
same,binding signal,[4],"1.2 fold enrichment (6-mer frequency, TF over GST control)"
same,binding signal,[5],"1.35 fold enrichment (6-mer frequency, TF over GST control)"
same,binding signal,[6],"1.04 fold enrichment (6-mer frequency, TF over GST control)"
same,binding signal,[7],"1 fold enrichment (6-mer frequency, TF over GST control)"
same,binding signal,[8],"1.15 fold enrichment (6-mer frequency, TF over GST control)"
same,binding signal,[9],"1.19 fold enrichment (6-mer frequency, TF over GST control)"
same,binding signal,[10],"1.11 fold enrichment (6-mer frequency, TF over GST control)"
same,binding signal,[11],"1.17 fold enrichment (6-mer frequency, TF over GST control)"
same,binding signal,[12],"1.03 fold enrichment (6-mer frequency, TF over GST control)"
same,binding signal,[13],"1.01 fold enrichment (6-mer frequency, TF over GST control)"
same,binding signal,[14],"1.06 fold enrichment (6-mer frequency, TF over GST control)"
same,binding signal,[15],"1.23 fold enrichment (6-mer frequency, TF over GST control)"
